Screens (PubChem)
This is a sample that favours compounds with a hit; in the whole collection about 8.3% have one here.
FMDV inh: foot and mouth disease virus antiviral activity; Potency, µM (doses to about 57.9 µM), hits mostly inhibitors; AID 1159524; 1.2% of 410,000 active; FMDV antiviral cell-based qHTS; calls by dose curve; tested in HEK293T cells; further: read-out not given here; nearly all actives have a fitted effect of over 45% in size
MARV entry inh: blocks Marburg virus binding to or entry into cells. Potency, µM (top dose mostly 37.8 µM), most hits filed as inhibitors. Marburg virus pseudotyped entry inhibition, cell reporter. 1.8% of 300,000 active. AID 540276; calls by dose curve; tested in HEK293 cells
Lassa entry inh: inhibitors of Lassa virus binding or cell entry | Lassa virus pseudotype entry inhibition, cell reporter | Potency, µM (top dose mostly 37.9 µM), usual class: inhibitors | 1.2% of 300,000 active; calls by dose curve; tested in HEK293 cells; further: nearly all actives have a fitted effect of over 50% in size
HCV inhibitor: blocks hepatitis C virus | AID 651820 | Huh7.5.1 HCVcc-Cre infection, luciferase reporter, 44 h | 3.4% of 340,000 active | Potency, µM (titrated, usually from 41.8 µM), hits mostly inhibitors
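Reporter virus HCVcc-Cre (~0.5 moi) infects cells exposed to compound; seeding density 1,000 cells/well with 4 h settling beforehand. Luminescence, 15 sec read, taken 44 h post-infection following a 15 min RT substrate incubation.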
HCMV antiviral: human cytomegalovirus inhibition | HFF cells, HCMV-luciferase reporter, 72 h; stronger effect = lower value | activity change, negative = inhibition, % at 57.5 µM | 4.5% of 410,000 active | AID 1259415; in the data active means activity change below about -60%; inconclusive means no clear call, values can overlap the other calls; inactive means above about -39%
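Two compound doses tested in HFFs infected with HCMV-luciferase, MOI 1 PFU/cell, 72 h at 37C. Lysate luminescence read with OneGlo; data normalized against buffer-only and 10uM Salinomycin inhibitor controls.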
FBPA Giardia inh: blocks Giardia fructose-bisphosphate aldolase activity; 0.71% of 290,000 active; AID 2451; purified Giardia FBPA; Potency, µM (top dose mostly 59.6 µM), actives largely listed as inhibitors; A8B2U2; further: nearly all actives have a fitted effect of over 55% in size
Target sequence (A8B2U2 whole entry, looked up): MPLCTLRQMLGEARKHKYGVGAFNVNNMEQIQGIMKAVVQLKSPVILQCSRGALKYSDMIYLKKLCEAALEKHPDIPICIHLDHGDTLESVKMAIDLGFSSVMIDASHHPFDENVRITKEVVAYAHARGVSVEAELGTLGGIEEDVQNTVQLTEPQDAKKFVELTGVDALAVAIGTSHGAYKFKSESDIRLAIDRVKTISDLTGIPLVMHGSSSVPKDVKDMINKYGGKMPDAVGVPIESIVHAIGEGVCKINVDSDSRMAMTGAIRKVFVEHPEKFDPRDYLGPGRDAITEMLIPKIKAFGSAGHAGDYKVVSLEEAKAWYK
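Giardia FBPA (40 nM reagent) was preincubated 10 min at RT with compound (up to 57.5 uM final), then substrate plus GAPDH/TPI/NAD/arsenate coupling system with diaphorase/resazurin was added; resorufin fluorescence (525/598 nm) was read after 20 min.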
Of the large screens only hits and unclear results are named; the others gave an inactive call. Unless noted, the call rests on the fitted dose curve; in most records, active means well fitted curve in the direction sought with a large enough effect; inconclusive means small, poorly fitted or top-dose-only effect, or another doubt; inactive means no such curve, though single readings can be large; an effect the other way counts as inactive or inconclusive.

CN(C)CCCNC(=S)NCC(c1ccc(Cl)cc1Cl)c1c[nH]c2ccccc12 (centres undefined)	MARV entry inh inconclusive, Lassa entry inh 10µM, HCV inhibitor 11µM, HCMV antiviral inconclusive
Cc1ccc(/C=C2/CNC/C(=C/c3ccc(C)cc3)C2=O)cc1	FMDV inh inconclusive, MARV entry inh inconclusive, Lassa entry inh inconclusive, HCV inhibitor 8.9µM (no result: FBPA Giardia inh)
Cc1cccc(C)c1Nc1nnc(SCC(=O)NC(=O)c2cccn2C)s1	none
COc1cc(C(O)CO)ccc1OS(=O)(=O)O (centres undefined)	MARV entry inh inconclusive, HCMV antiviral -73
CCOc1cc(/C=N/NC(N)=O)cc(Br)c1OCC(=O)Nc1ccccc1C	MARV entry inh 11µM, HCV inhibitor inconclusive
COc1ccc(NC(=O)N(C)[C@H]2C[C@H]3c4[nH]c5c(-c6ccccc6)cccc5c4CCN3C(=O)[C@H]2[C@H](C)O)cc1	none (no result: FMDV inh, MARV entry inh, Lassa entry inh, HCV inhibitor, FBPA Giardia inh)
COc1ccc2nc(N=NC3=C(O)CC(C)(C)CC3=O)sc2c1	MARV entry inh 13µM, Lassa entry inh 15µM, HCV inhibitor inconclusive, HCMV antiviral -95, FBPA Giardia inh inconclusive
CCOC(=O)OCC1OC(c2ccccc2)C=CC1Oc1ccc(F)cc1C (centres undefined)	none (no result: FMDV inh, MARV entry inh, Lassa entry inh, HCV inhibitor, HCMV antiviral)
CCOC(=O)c1c(C)c2c(=O)[nH]cnc2n1-c1ccccc1	HCMV antiviral -62 (no result: MARV entry inh, Lassa entry inh)
CCOc1ccccc1C1NC(=O)NC(C)=C1C(=O)OC1CCCCC1 (centres undefined)	Lassa entry inh inconclusive (no result: FMDV inh)
N#CCCn1c(=O)c(-c2cccs2)nc2cnc(N3CCOCC3)nc21	none (no result: MARV entry inh, Lassa entry inh, HCV inhibitor, HCMV antiviral)
Cc1cc(C(=O)COC(=O)c2ccccc2O)c(C)n1CC1CCCO1 (centres undefined)	FMDV inh 35.5µM, HCV inhibitor 11.2µM, HCMV antiviral -72.8 (no result: MARV entry inh, Lassa entry inh, FBPA Giardia inh)
C=CCc1cccc(CNc2c(C)n(C)n(-c3ccccc3)c2=O)c1O	HCV inhibitor 32µM
CC1=C(C(=O)N2CCN(c3cccc(Cl)c3)CC2)C2(CCCCC2)OC1=O	none (no result: MARV entry inh, HCV inhibitor, FBPA Giardia inh)
CN(C)c1ccc(/C=C/c2cc[n+]([O-])cc2)cc1	none (no result: FMDV inh, Lassa entry inh, HCV inhibitor, HCMV antiviral)
CC[C@H](C)C1OC(=O)[C@@H](C)[C@@H](CC)NC(=O)[C@H](C)N(C)C(=O)C(C)(C)C(=O)C(C)NC(=O)[C@H](Cc2ccc(OC)cc2)N(C)C(=O)[C@H](C(C)C)N(C)C(=O)CNC(=O)[C@H](CC(C)C)N(C)C(=O)CNC1=O (some centres undefined)	none (no result: MARV entry inh, Lassa entry inh, HCV inhibitor, HCMV antiviral, FBPA Giardia inh)
CCCCNC(=S)NCC(c1ccccc1)c1c[nH]c2ccccc12 (centres undefined)	MARV entry inh inconclusive, Lassa entry inh inconclusive, HCV inhibitor inconclusive, HCMV antiviral inconclusive
c1ccc2c(c1)CCC[C@H]2C1=NCCN1	none (no result: FMDV inh, Lassa entry inh, HCV inhibitor, HCMV antiviral, FBPA Giardia inh)
CC(C)CCNc1nnnc2c1sc1nc(N3CCOCC3)c3c(c12)CC(C)(C)SC3	Lassa entry inh inconclusive
CCOC(=O)c1c(C)[nH]c(C)c1S(=O)(=O)N1CCC(C(=O)NCc2ccc(F)cc2)CC1	none (no result: MARV entry inh, HCV inhibitor, FBPA Giardia inh)
CC1Cc2ccccc2N1S(=O)(=O)c1cccc(C(=O)NCCCO)c1 (centres undefined)	none
CCc1nn2c(=O)c(F)c(N3CCNCC3)nc2s1	HCMV antiviral -105 (no result: MARV entry inh, Lassa entry inh, HCV inhibitor, FBPA Giardia inh)
CCOC(=O)CSC1=C(C#N)C(c2ccc(C)o2)CC(=O)N1 (centres undefined)	HCV inhibitor inconclusive, HCMV antiviral -84 (no result: MARV entry inh, Lassa entry inh)
COc1cccc(N=Nc2c(N)[nH]n3c(=O)cc(-c4ccccc4)nc23)c1	none
CO[C@@H]1COC(=O)CC=C[C@@H](C)[C@@H]2C=C[C@@H](O)[C@@H](COC(=O)C/C=C\[C@H]1C)O2	none (no result: FMDV inh, MARV entry inh, Lassa entry inh, HCV inhibitor, HCMV antiviral)
CN(C(=O)CSc1nc2ccc(NC(=O)c3cccc(F)c3)cc2s1)c1ccccc1	FMDV inh inconclusive, MARV entry inh inconclusive, HCMV antiviral -75 (no result: HCV inhibitor, FBPA Giardia inh)
CC1CCC(NC(=O)c2ccc3c(c2)S(=O)(=O)c2ccccc2C3=O)CC1 (centres undefined)	HCMV antiviral -67 (no result: MARV entry inh, Lassa entry inh, FBPA Giardia inh)
CCOC(=O)CSC1=C(C#N)C(c2ccc3c(c2)OCO3)CC(=O)N1 (centres undefined)	MARV entry inh 16µM, HCV inhibitor inconclusive
O=C(NCCc1ccc(Cl)cc1)C(=O)NCC(c1ccco1)S(=O)(=O)c1ccc(Cl)cc1 (centres undefined)	HCMV antiviral -81 (no result: MARV entry inh, HCV inhibitor, FBPA Giardia inh)
CCOc1ccc(C(=O)c2cn(Cc3ccccc3)c3c(F)cc(F)cc3c2=O)cc1	none (no result: HCV inhibitor, FBPA Giardia inh)
CCN(CC)CCNC(=O)c1ccc(NC(=O)c2cccc(S(=O)(=O)N3CCc4ccccc43)c2)cc1	MARV entry inh 8.9µM, HCV inhibitor inconclusive, HCMV antiviral inconclusive (no result: FBPA Giardia inh)
Cc1c(C(=O)N2CCN(c3ccc(F)cc3)CC2)sc2ncnc(N3CCN(c4ccccn4)CC3)c12	FMDV inh inconclusive, MARV entry inh inconclusive, Lassa entry inh inconclusive, HCV inhibitor inconclusive, HCMV antiviral -81
c1ccc(COc2cccc(-c3cc4nc(NCc5ccc6c(c5)OCO6)ccn4n3)c2)cc1	none (no result: MARV entry inh, Lassa entry inh, HCV inhibitor, FBPA Giardia inh)
COc1ccc(C2=CC(c3c(C)nn(-c4ccccc4)c3Cl)n3nnnc3N2)cc1OC (centres undefined)	FMDV inh 18µM, MARV entry inh inconclusive, Lassa entry inh inconclusive, HCV inhibitor 11µM, HCMV antiviral inconclusive
O=C1CCCC2=C1C(c1ccccc1)NC(=S)N2 (centres undefined)	HCMV antiviral -103
CC1(C)C(=O)C=C[C@]2(C)C1CC(=O)[C@]1(C)C2CC[C@@]2(C)C(c3ccoc3)OC(=O)C3O[C@@]321 (some centres undefined)	FMDV inh 18µM (no result: MARV entry inh, Lassa entry inh, HCV inhibitor, HCMV antiviral)
CC1(C)CC(N2CCCCC2)=CC(=[N+]2CCCCC2)C1	FMDV inh inconclusive, MARV entry inh inconclusive, Lassa entry inh inconclusive, HCV inhibitor inconclusive, HCMV antiviral -95
O=S(=O)(c1ccc(Cl)cc1)N1CCCC(c2nc(-c3ccc(F)cc3)no2)C1 (centres undefined)	none (no result: MARV entry inh, Lassa entry inh, FBPA Giardia inh)
COc1ccc(NC(=O)CCNS(=O)(=O)c2ccc3c(c2)CC(C)N3C(=O)C2CC2)cc1 (centres undefined)	none (no result: MARV entry inh, Lassa entry inh)
COc1cccc(CNC(=O)C(=O)NCC(c2ccc3c(c2)OCO3)N2CCOCC2)c1 (centres undefined)	none (no result: MARV entry inh, HCV inhibitor, FBPA Giardia inh)
Cc1ccc(CCNC(=O)c2cc3c(s2)-c2c(C)cccc2OC3)cc1	HCMV antiviral -86 (no result: Lassa entry inh, HCV inhibitor, FBPA Giardia inh)
CCOc1cc(N2CCOCC2)c(OCC)cc1NC(=O)c1ccccc1	HCV inhibitor inconclusive
N#Cc1nc(NCCCCO)nc(Nc2ccccc2)n1	none (no result: FMDV inh, MARV entry inh, Lassa entry inh, HCV inhibitor, HCMV antiviral)
CC1Cc2cc(S(=O)(=O)NCc3ccccc3)ccc2N1C(=O)C1CC1 (centres undefined)	HCV inhibitor inconclusive (no result: MARV entry inh, Lassa entry inh)
Clc1cccc(Cl)c1/C=C/c1nc2ccccc2[nH]1	MARV entry inh inconclusive, Lassa entry inh inconclusive, HCV inhibitor inconclusive (no result: HCMV antiviral)
